# In PubChem BioAssay AID2111 (National Center for Advancing Translational Sciences (NCATS), 2009):
# Values without a mark were called inactive. Calls of active or inactive are those of the source. The call rests on the fitted dose curve; in most records, active means well fitted curve in either direction with a large enough effect; inconclusive means small, poorly fitted or top-dose-only effect; inactive means no such curve, though single readings can be large or run the other way.
# Target: Lysosomal alpha-glucosidase (Homo sapiens) (UniProt P10253)
# Assay: Confirmation of Inhibitors and Activators of Human alpha-Glucosidase From Spleen Homogenate Using an Alternate Red Fluorescent Susbtrate
# Settings: resorufin-glucoside fluorescence; series mostly up to 62.8 µM; activity change, negative = inhibition: at the top concentration
# Source text: NIH Chemical Genomics Center [NCGC] NIH Molecular Libraries Probe Production centers Network [MLPCN] MLPCN Grant: 1R03MH084841-01 Assay Submitter (PI): Wei Zheng NCGC Assay Overview: Alpha-glucosidase is responsible for hydrolysis of terminal, non-reducing 1,4-linked alpha-D-glucose residues with release of alpha-D-glucose. It is a lysosomal hydrolase that is required for the degradation of a small percentage (1-3%) of cellular glycogen in human. Deficiency of this enzyme results in glycogen-storage disease type II (GSDII), also referred to as Pompe disease, an autosomal recessive disorder. Structurally normal glycogen is accumulated in lysosomes and cytoplasm in affected patients, primarily in muscle tissues. Excessive glycogen storage within lysosomes may interrupt normal functioning of other organelles and leads to cellular injury. In turn, this leads to enlargement and dysfunction of the entire organ involved (eg, cardiomyopathy and muscle weakness). It has reported that the improper folding and trafficking of alpha-glucosidase resultinged from the genetic mutations may account for a significant number of Pomrope patients. […] We optimized this alpha-glucosidase assay in 1536-well plate format for identifying the novel small molecule inhibitors with the structures other than the sugar analogs in order to develop the new pharmacological chaperones. In particular, this assay is directed towards discovering compounds active in a more natural setting, tissue homogenate, that may have been missed by screens of the purified enzyme under more stringent conditions. This assay attempted to confirm hits from the primary screening using an alternate fluor than the primary screen used.
# NCGC Assay Protocol Summary: This is a fluorogenic enzyme assay with Resorufin-alpha-D-glucopyranoside as the substrate and human spleen homogenate containing alpha-glucosidase as the enzyme preparation. Upon hydrolysis of this fluorogenic substrate, the resulting product, resorufin (which excites at 573 nm and emits at 610 nm) can be detected by a fluorescence plate reader. Data were normalized to the controls for basal activity (without enzyme) and 100% activity (with enzyme). The AC50 values were determined from concentration-response data modeled with the standard Hill equation. Assay buffer: 50 mM citric acid (titrated with potassium phosphate to pH 5.0), 0.01% Tween-20 (pH 5.0 is an optimal condition for this enzyme assay) 1536-well assay protocol for the alpha-glucosidase from human spleen homogenate: (1) Add 2 ul/well spleen homogenate (1 ug) (2) Add 23 nL compounds in DMSO solution. The final titration was 0.5 nM to 58 uM. (3) Add 2 ul of substrate (1 mM final) (4) Incubate at 37 C for 40 min (5) Add 2 ul stop solution (1M NaOH and 1M Glycine mixture, pH 10) (6) Detect the assay plate in a ViewLux plate reader (PerkinElmer) with […]. Keywords: Alpha-glucosidase, Pompe Disease, pharmacological chaperone, chaperone therapy, high throughput screening, alpha-glucosidase inhibitor, MLSMR, MLSCN, NIH Roadmap, qHTS and NCGC
Structure (SMILES),Potency,"activity change, negative = inhibition"
COc1ccc(CCn2c3c(c(=O)[nH]c2=S)CN(CC(C)C)CN3)cc1OC,6.31 µM (active),–
CCCN1CNc2c(c(=O)[nH]c(=S)n2CCc2cccc(Cl)c2)C1,15.8 µM (active),–
COc1cccc(CCn2c(N)cc(=O)[nH]c2=S)c1OC,–,8.02%
Cc1ccc(S(=O)(=O)N2CCN(C(=O)N(c3ccccc3)c3ccccc3)CC2)cc1,–,-39.1% [at 130 µM]
c1csc(-c2nc(NCC3CCCO3)c3ccccc3n2)c1 (stereo unspecified),–,1.37% [at 32.4 µM]
COc1ccc(CCn2c3c(c(=O)[nH]c2=S)CN(Cc2ccccc2)CN3)cc1OC,7.94 µM (active),–
COc1ccc(CCn2c(=S)[nH]c(=O)c3c(C)cc(C)nc32)cc1OC,–,5.96%
CCCN1CNc2c(c(=O)[nH]c(=S)n2CCc2ccc(Cl)c(Cl)c2)C1,8.91 µM (active),–
CC(=O)c1ccc(N2CCN(C(=O)c3ccc4c(c3)CCC(=O)N4)CC2)cc1,–,-2.32%
COc1ccc(CCn2c3c(c(=O)[nH]c2=S)CN(C)CN3)cc1OC,31.6 µM (active),–
O=C1Cc2cc(S(=O)(=O)N3CCN(c4ccc(C(F)(F)F)cc4)CC3)ccc2N1,–,-24.1% [at 130 µM]
